The source of these data is PubChem BioAssay (Tox21).

The nature of assay [1]: qHTS assay to identify small molecule agonists of the estrogen receptor alpha (ER-alpha) signaling pathway in the presence of an antagonist - cell viability counter screen (AID 1259386).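 Also: cells exposed to compounds for 22 h at 37 °C before the viability read; nearly all actives have a fitted effect of over 30% in size.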 Also: potency is read from the fitted curve at half-maximal effect. The gist of the method: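 Cytotoxicity was measured in parallel with the ERE-luciferase agonist screen, in the same wells. The cells were VM7Luc4E2, which endogenously express ER-alpha, and treatment was with compounds plus 10.0nM ICI-182,780 for 22hr.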

For assay [2], the target named is Progesterone receptor (Homo sapiens) (UniProt P06401). Nature of the assay: qHTS assay to identify small molecule antagonists of the progesterone receptor (PR) signaling pathway (AID 1346795; active = well fitted inhibition curve with a large enough effect in the signal ratio in the repeat runs, not every such curve was filed as active; the % refers to the signal ratio; also: potency is read from the fitted curve at half-maximal effect). The gist of the method: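 Fluorescence intensity measured 2 hr after adding beta-lactamase FRET substrate to PR-UAS-bla HEK293T cells that had been co-treated 16 hr with compound and 1 nM R5020 (final concentration) in 2% charcoal-stripped FBS.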
Sequence of Progesterone receptor (Homo sapiens) (P06401 whole entry, looked up): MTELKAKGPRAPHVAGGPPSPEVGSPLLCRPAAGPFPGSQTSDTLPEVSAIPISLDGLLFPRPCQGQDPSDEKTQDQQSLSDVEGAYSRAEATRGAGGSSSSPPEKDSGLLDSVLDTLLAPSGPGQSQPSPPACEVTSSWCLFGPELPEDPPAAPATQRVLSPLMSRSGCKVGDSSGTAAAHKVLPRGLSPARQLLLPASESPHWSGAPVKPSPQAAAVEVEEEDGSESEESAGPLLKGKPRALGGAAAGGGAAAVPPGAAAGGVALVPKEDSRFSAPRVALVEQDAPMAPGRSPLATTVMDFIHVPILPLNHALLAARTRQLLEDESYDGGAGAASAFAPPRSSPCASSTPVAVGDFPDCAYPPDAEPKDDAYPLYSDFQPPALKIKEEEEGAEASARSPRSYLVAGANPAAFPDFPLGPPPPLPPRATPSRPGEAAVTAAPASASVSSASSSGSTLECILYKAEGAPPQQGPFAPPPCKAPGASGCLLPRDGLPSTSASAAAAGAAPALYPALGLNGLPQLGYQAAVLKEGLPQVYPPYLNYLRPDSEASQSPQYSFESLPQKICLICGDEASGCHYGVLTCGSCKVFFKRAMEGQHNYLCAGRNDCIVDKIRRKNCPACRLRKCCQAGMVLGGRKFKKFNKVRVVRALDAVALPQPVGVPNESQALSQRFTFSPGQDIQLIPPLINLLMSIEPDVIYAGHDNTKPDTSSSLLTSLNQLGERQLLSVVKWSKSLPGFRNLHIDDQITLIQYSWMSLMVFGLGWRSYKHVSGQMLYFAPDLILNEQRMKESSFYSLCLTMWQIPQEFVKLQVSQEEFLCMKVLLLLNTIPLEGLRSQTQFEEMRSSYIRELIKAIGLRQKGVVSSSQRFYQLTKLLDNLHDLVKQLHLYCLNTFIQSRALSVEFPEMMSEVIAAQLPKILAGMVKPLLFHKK

Assay [3] is described as follows: qHTS assay to identify small molecule antagonists of the TGF-beta/Smad signaling pathway - cell viability counter screen (AID 1346824). Also: nearly all actives have a fitted effect of over 50% in size. The gist of the method: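 SBE-bla HEK 293T cells, incubated overnight, then compound plus 0.25 ng/mL TGF-beta1 (stock added) for 5 hr at 37 C. Viability was read in the same wells by CellTiter-Glo luminescence after 30 min at room temperature.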

A short description of assay [4]: qHTS assay to identify small molecule agonists of the TGF-beta/Smad signaling pathway - cell viability counter screen (AID 1346829). Also: top concentration of the series differs between compounds; nearly all actives have a fitted effect of over 45% in size. The method, boiled down:
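Same-well cytotoxicity: CellTiter-Glo added after the 2 hr room-temperature beta-lactamase substrate step, luminescence measured 30 min later; cells had 5 hr of compound at 37 C.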

In assay [5] the target is Thyrotropin-releasing hormone receptor (Homo sapiens) (UniProt P34981). The experiment in a line: qHTS assay to identify small molecule antagonists of the thyrotropin-releasing hormone receptor (TRHR) signaling pathway (AID 1346877; active = well fitted inhibition curve with a large enough effect in the repeat runs, not every such curve was filed as active; also: series mostly up to about 51 µM). The method, boiled down: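 Antagonism is measured as suppression of the calcium response to 1 nM TRH in TRHR-HEK293 cells that have been dye-loaded for 2 h at 37 °C after overnight plating. Each compound is tested at 15 concentrations in triplicate.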
Sequence of Thyrotropin-releasing hormone receptor (Homo sapiens) (P34981 whole entry, looked up): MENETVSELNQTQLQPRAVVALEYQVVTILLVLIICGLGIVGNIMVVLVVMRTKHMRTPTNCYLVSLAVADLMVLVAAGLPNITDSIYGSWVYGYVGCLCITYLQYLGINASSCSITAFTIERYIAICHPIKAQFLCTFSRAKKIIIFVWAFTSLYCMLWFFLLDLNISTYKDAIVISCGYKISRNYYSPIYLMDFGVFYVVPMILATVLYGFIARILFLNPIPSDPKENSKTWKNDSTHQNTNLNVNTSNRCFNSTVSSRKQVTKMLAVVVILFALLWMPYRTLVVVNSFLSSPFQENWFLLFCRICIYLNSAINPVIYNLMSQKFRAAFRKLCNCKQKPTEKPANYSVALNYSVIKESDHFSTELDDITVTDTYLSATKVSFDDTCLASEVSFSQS

Assay [6] has the same target. Nature of the assay: qHTS assay to identify small molecule agonists of the thyrotropin-releasing hormone receptor (TRHR) signaling pathway (AID 1346891; calls by dose curve;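 also: HEK293 cells expressing TRHR with calcium dye readout; series mostly up to about 58 µM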). The gist of the method:
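Compounds were tested as agonists at 15 concentrations, in triplicate, on TRHR-Hek293 cells; calcium-sensitive dye fluorescence was recorded for 3 min following addition.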

Assay [7] in a line: Human pregnane X receptor (PXR) small molecule agonists, qHTS cell viability counter screen (AID 1346977). Also: nearly all actives have a fitted effect of over 50% in size. Also: potency is read from the fitted curve at half-maximal effect. The gist of the method: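 Viability counter screen: CellTiter-Fluor signal in PXR-Luc HepG2 cells, 24hr compound exposure, 37C, 5% CO2.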
A short description of assay [8]: Caspase-3/7 induction in CHO-K1 cells by small molecules, qHTS cell viability counter screen (AID 1346979). Also: nearly all actives have a fitted effect of over 35% in size. Also: potency is read from the fitted curve at half-maximal effect. The gist of the method:
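Viability readout by fluorescence (CellTiter-Fluor) on wild-type CHO-K1 cells exposed for 16hr at 37C and 5% CO2 to compounds delivered in DMSO; reagent incubated 1hr before reading.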

Assay [9] can be described thus: Caspase-3/7 induction in CHO-K1 cells by small molecules, qHTS assay (AID 1346980). Also: nearly all actives have a fitted effect of over 15% in size. Also: potency is read from the fitted curve at half-maximal effect. The method, boiled down:
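Wild-type CHO-K1 cells exposed to compounds for 17hr at 37 C, 5% CO2. Caspase-3/7 activity then measured by Caspase-Glo 3/7 luminescence after 30min at room temperature.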

Assay [10] can be described thus: Caspase-3/7 induction in HepG2 cells by small molecules, qHTS cell viability counter screen (AID 1346981). Also: nearly all actives have a fitted effect of over 30% in size. Also: potency is read from the fitted curve at half-maximal effect. The method, boiled down: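 Cell viability is measured as a cytotoxicity counter screen alongside the Caspase-Glo 3/7 readout in identical wells. Wild-type HepG2 cells are treated with test compounds for 16 hr at 37 C before CellTiter-Fluor addition and a 1-hr incubation.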

For assay [11], the target named is Nuclear receptor subfamily 1 group I member 2 (Homo sapiens) (UniProt O75469). The experiment in a line: Human pregnane X receptor (PXR) small molecule agonists, qHTS assay (AID 1346982). Also: nearly all actives have a fitted effect of over 35% in size. Also: potency is read from the fitted curve at half-maximal effect. The gist of the method:
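Cells: HepG2 stably carrying PXR-Luc. Medium held 5% charcoal-stripped FBS. Compounds in DMSO added after 5 hr plating, incubated 24 hr, then luminescence quantified with ONE-Glo.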

Assay [12] can be described thus: qHTS assay to identify small molecule antagonists of the progesterone receptor (PR) signaling pathway - cell viability counter screen (AID 1346798). Also: series mostly up to about 92 µM; nearly all actives have a fitted effect of over 50% in size. The method, boiled down: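 CellTiter-Glo luminescence; PR-UAS-bla HEK293T, 3,000 cells/well; compound + R5020, 16 hr, 37C/5% CO2; 30 min RT before read.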
Assay [13] is described as follows: qHTS assay to identify small molecule agonists of the progesterone receptor (PR) signaling pathway - cell viability counter screen (AID 1346799; calls by dose curve; also: nearly all actives have a fitted effect of over 45% in size; also: potency is read from the fitted curve at half-maximal effect). The gist of the method:
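In parallel with the beta-lactamase readout, cytotoxicity toward PR-UAS-bla HEK293T cells was measured by CellTiter-Glo luminescence following 16 hr compound incubation in 2% charcoal-stripped FBS medium.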

A short description of assay [14]: qHTS assay to identify small molecule agonists of the TGF-beta/Smad signaling pathway (AID 1346859; active = well fitted activation curve with a large enough effect in the signal ratio in the repeat runs, not every such curve was filed as active; the % refers to the signal ratio; also: series mostly up to about 77 µM). The gist of the method:
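After overnight seeding, SBE-bla HEK 293T cells are dosed with compounds in DMSO and kept 5 hr at 37 C, 5% CO2. LiveBLAzer-type FRET substrate is then applied for 2 hr at room temperature.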

Assay [15] in a line: Caspase-3/7 induction in HepG2 cells by small molecules, qHTS assay (AID 1346978). Also: nearly all actives have a fitted effect of over 15% in size. The method, boiled down:
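Wild-type HepG2 cells, 2,000/well, settled 5 hr at 37 C and 5% CO2, then compound-treated for 17 hr; caspase-3/7 activity read by luminescent Caspase-Glo 3/7 after 30 min at room temperature.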

The target in assay [16] is Cytochrome P450 2D6 (Homo sapiens) (UniProt P10635). Nature of the assay: Cytochrome P450 Family 2 Subfamily D Member 6 (CYP2D6) small molecule antagonists: luciferase reporter qHTS assay (AID 1671196). Also: nearly all actives have a fitted effect of over 50% in size. Also: potency is read from the fitted curve at half-maximal effect. The method, boiled down: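 Enzyme and proluciferin substrate were first combined with test chemical for 10 min at room temperature. Adding NADPH regeneration solution started a 1 h reaction, stopped with luciferin detection reagent and read by luminescence 20 min later.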
Sequence of Cytochrome P450 2D6 (Homo sapiens) (P10635 whole entry, looked up): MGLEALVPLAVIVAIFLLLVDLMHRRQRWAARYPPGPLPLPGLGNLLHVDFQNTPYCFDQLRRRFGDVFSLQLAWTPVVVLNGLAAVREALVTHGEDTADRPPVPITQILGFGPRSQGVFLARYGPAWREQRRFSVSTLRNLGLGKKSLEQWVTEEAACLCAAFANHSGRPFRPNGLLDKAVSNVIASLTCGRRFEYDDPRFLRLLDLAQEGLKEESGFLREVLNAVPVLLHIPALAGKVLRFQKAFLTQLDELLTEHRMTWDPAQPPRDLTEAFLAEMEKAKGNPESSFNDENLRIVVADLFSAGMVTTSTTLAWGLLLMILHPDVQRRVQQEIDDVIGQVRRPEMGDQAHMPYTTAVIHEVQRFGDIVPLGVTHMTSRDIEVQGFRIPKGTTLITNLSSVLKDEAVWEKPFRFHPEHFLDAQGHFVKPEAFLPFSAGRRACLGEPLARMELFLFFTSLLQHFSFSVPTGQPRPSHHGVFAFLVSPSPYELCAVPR

Assay [17] addresses Nuclear receptor subfamily 1 group I member 2 (Rattus norvegicus) (UniProt Q9R1A7). The experiment in a line: Rat pregnane X receptor (rPXR) activation by small molecules, qHTS assay (AID 1346983). Also: potency is read from the fitted curve at half-maximal effect; nearly all actives have a fitted effect of over 20% in size. The conditions noted are these: rPXR luciferase reporter cells, One-Glo luminescence, 24 h; max activation: stronger effect = higher value. The gist of the method:
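Cell-based rPXR activation assay: rPXR cells, 2,000 per well, rested 5hr at 37 C, then exposed to compounds in DMSO for 24 hr at 37 C. Luciferase activity read by One-Glo luminescence after 30 min at room temperature.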

The target in assay [18] is Nuclear receptor subfamily 1 group I member 2 (Homo sapiens) (UniProt O75469). Nature of the assay: CYP3A4 induction through human pregnane X receptor (PXR) by small molecules, qHTS assay (AID 1346984). Also: potency is read from the fitted curve at half-maximal effect; nearly all actives have a fitted effect of over 40% in size. The gist of the method: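 Quantitative HTS in DPX-2 cells, i.e. HepG2 transfected with PXR response element and CYP3A4-promoter luciferase. Compounds in DMSO incubated 24hr at 37C; then P450-Glo CYP3A4 substrate, 3uM final, 3hr; One-Glo luminescence.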
Sequence of Nuclear receptor subfamily 1 group I member 2 (Homo sapiens) (O75469 whole entry, looked up): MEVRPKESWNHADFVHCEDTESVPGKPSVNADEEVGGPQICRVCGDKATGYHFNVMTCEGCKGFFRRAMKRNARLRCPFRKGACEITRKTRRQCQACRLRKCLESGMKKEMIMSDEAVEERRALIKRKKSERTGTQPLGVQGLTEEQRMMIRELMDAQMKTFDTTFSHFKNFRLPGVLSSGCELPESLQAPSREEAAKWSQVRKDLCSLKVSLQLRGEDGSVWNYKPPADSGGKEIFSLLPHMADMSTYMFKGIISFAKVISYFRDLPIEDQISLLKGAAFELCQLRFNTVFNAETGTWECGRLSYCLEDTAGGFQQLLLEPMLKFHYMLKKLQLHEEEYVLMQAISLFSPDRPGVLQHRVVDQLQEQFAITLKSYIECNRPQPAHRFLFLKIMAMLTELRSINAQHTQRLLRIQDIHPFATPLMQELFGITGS

The target is the same in assay [19]. Nature of the assay: Human pregnane X receptor (PXR) activation by small molecules, qHTS assay (AID 1346985). Also: potency is read from the fitted curve at half-maximal effect; nearly all actives have a fitted effect of over 40% in size. The gist of the method:
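DPX-2 cells (HepG2 co-transfected with a PXR response element and a CYP3A4-promoter luciferase construct) were seeded at 2,000 per well, rested 5 hr at 37C, then exposed to DMSO-dissolved compounds for 24 hr. Activation was read as luciferase luminescence.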

A number with no mark means an inactive call. Inconclusive results are not listed. Activity calls are given as the source filed them. Unless noted, calls follow the shape of the dose curve; as a rule, active = well fitted curve in the direction sought with a large enough effect in the repeat runs; inconclusive = weak or mixed curves; inactive = no such curve, though single readings can be large; an effect the other way counts as inactive or inconclusive.

Sequence of Nuclear receptor subfamily 1 group I member 2 (Rattus norvegicus) (Q9R1A7 whole entry, looked up): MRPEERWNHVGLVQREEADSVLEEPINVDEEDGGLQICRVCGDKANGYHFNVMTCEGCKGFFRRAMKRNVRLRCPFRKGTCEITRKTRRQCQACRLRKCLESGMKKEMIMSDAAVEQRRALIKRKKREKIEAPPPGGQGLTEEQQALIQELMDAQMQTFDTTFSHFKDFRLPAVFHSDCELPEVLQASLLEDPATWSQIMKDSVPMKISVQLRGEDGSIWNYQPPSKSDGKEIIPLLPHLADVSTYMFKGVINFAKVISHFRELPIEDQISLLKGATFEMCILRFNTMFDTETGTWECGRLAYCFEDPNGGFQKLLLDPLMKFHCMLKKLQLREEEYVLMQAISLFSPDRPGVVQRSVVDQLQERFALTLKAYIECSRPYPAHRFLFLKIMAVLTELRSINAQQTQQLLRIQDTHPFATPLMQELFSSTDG

Consider `COc1ccc(S(=O)(=O)N2C(=O)[C@@](c3ccccc3OC)(N3C[C@H](O)C[C@H]3C(=O)N(C)C)c3cc(Cl)ccc32)c(OC)c1`, for which the Potency in [1] is 27.3 µM (active); in [2] it was 54.5 µM (active); in assay [7], 54.5 µM (active); in [8], 30.6 µM (active); in assay [9] it was 61.1 µM (active); in assay [10], 30.6 µM (active). Besides, the Potency in [11] was 61.1 µM (active). Further, the Potency result in [3] and in [6] was “inactive” each time. Moreover, the outcome in assay [4] and in assay [5] was inactive.

Turning to `Cc1ccccc1S(=O)(=O)O`, the Potency result in [1], in assay [2], in assay [12], in [13], in assay [3] and in assay [14] was “inactive” in each case. In addition, the Potency result in assay [6], in assay [7], in [15], in [8], in [9] and in assay [10] was “inactive” throughout. In addition, the Potency result in [11] and in assay [16] was “inactive” each time. In assay [5], the call was inactive.

On to `Nc1cccc([N+](=O)[O-])c1`, for which the Potency entry in assay [1], in [12], in [13], in assay [3], in [14] and in [6] was “inactive” in each case. The Potency result in [7], in assay [15], in assay [9], in assay [10], in assay [11] and in assay [16] was “inactive” throughout. Also, the call in assay [4] and in assay [5] was inactive.

With `CCCCCCc1ccc(-c2ccc(C#N)cc2)cc1`, the Potency entry in [1], in assay [12], in assay [3], in [14], in [7] and in assay [15] was “inactive” throughout. Also, the Potency result in assay [8], in assay [9], in assay [10] and in assay [11] was “inactive” each time. For the same compound, the results for the Potency in [2] and in assay [16] were 21.3 µM (active) and 39.2 µM (active), respectively. Further, the result in [4] was inactive.

In the case of `C[C@H]1C[C@H]2[C@@H]3CCC4=CC(=O)C=C[C@]4(C)[C@@]3(Cl)[C@@H](O)C[C@]2(C)[C@@]1(O)C(=O)CO`, the Potency entry in assay [1], in assay [12], in assay [3], in assay [6], in assay [15] and in assay [9] was “inactive” each time. Moreover, the Potency entry in assay [10] is “inactive”. Besides, the result in assay [4] and in assay [5] was inactive. Moreover, the Potency in assay [17] is 5.62 µM (active); in assay [18], 15.8 µM (active); in assay [19], 11.2 µM (active); in [16], 30.9 µM (active).

With `Cc1c(N)cccc1[N+](=O)[O-]`, the Potency result in assay [1], in assay [12], in assay [3], in assay [14], in assay [7] and in assay [15] was “inactive” each time. For the same compound, the Potency entry in [8], in assay [9], in assay [10] and in assay [16] was “inactive” in each case. In addition, in assay [4], the compound was called inactive.

With `O=C(Cl)c1cc(C(=O)Cl)cc(C(=O)Cl)c1`, the Potency result in assay [1], in assay [13], in [3], in assay [14], in assay [6] and in assay [15] was “inactive” in each case. Also, the Potency result in [9] and in [10] was “inactive” throughout. Also, the compound was called inactive in assay [4] and in [5]. The Potency in assay [11] was 54.5 µM (active).

`CCCCC(=O)OCC(=O)[C@H]1[C@H](C)C[C@H]2[C@@H]3C[C@H](F)C4=CC(=O)C=C[C@]4(C)[C@@]3(F)[C@@H](O)C[C@@]21C`: the Potency result in assay [1], in assay [2], in assay [12], in assay [3], in [14] and in assay [15] was “inactive” in each case. Besides, the Potency result in [8], in assay [9] and in assay [10] was “inactive” in each case. Moreover, in assay [4], the result was inactive. Also, the Potency in assay [11] was 9.44 µM (active).

For `C[C@H](CCC(=O)O)[C@H]1CC[C@H]2[C@@H]3CC[C@@H]4C[C@H](O)CC[C@]4(C)[C@H]3C[C@H](O)[C@]12C`, the Potency result in assay [1], in [3], in assay [6], in assay [7], in [15] and in [9] was “inactive” each time. Further, the Potency in assay [13] and in [10] was 54.6 µM (active) in each case. Further, the result in assay [4] and in [5] was inactive.
